Assay outcomes: PubChem BioAssay, several laboratories
Only some compounds are listed: those with a hit (about 1.8% of all), similar ones and a draw of the others.
Sa ugtP lethal: growth inhibition of ugtP-null S. aureus, primary screen, RN4220 ugtP deletion, OD600; actives 0.54% (n = 330,000); growth inhibition, % (test concentration not listed); 16 h; AID 1259309, 2017; in the data active = growth inhibition above about 68%;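 also: plate controls were untreated wells for no effect and antibiotic for full effect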
Sa RN4220 lethal: growth inhibition of S. aureus RN4220, primary screen, OD600; 16 h; actives 0.33% (n = 330,000); inhibition, % (test concentration not listed); in the data active = inhibition above about 85%;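 also: plate controls were untreated cells for no effect and reference antibiotic for full effect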
Mtb hypoxia inh: PubChem AID 1159583; M. tuberculosis hypoxia-regulated fluorescent reporter, fluorescence; fluorescence inhibition, % (test concentration not listed); actives 0.1% (n = 300,000); in the data active = fluorescence inhibition mostly above about 23%, no sharp cut-off; inactive = mostly below about 17%
SSB-PriA inh: inhibitors of Klebsiella pneumoniae PriA binding to SSB C-terminal tail, primary screen, biochemical, AlphaScreen. PriA–SSB C-terminal tail interaction (Klebsiella pneumoniae). AlphaScreen SSBct-PriA binding, biotinylated peptide. inhibition, % at 33 µM. actives 0.6% (n = 430,000); in the data active = inhibition mostly above about 37%, no sharp cut-off; inactive = mostly below about 20%;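 also: plate controls were negative control peptide for no effect and reference peptide for full effect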
DUSP3 inh: VHR1 phosphatase inhibitors, primary screen, biochemical, absorbance, uHTS. Dual specificity protein phosphatase 3 (Homo sapiens), P51452. recombinant VHR phosphatase, pNPP absorbance. inhibition, % at 13.3 µM. actives 0.52% (n = 290,000). AID 1654, 2009; in the data active = inhibition above about 50%
Target sequence (P51452 whole entry, looked up): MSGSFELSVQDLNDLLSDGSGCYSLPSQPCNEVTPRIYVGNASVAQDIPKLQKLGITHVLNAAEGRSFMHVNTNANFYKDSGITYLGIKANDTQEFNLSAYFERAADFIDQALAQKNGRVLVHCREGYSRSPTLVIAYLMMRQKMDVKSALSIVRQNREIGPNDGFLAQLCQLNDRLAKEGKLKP
PfHsp40 rescue: rescue of yeast from PfHsp40 toxicity, primary screen, S. cerevisiae, ATP luminescence; S. cerevisiae expressing PfHsp40, growth rescue; growth rescue, % at 12.5 µM; actives 0.68% (n = 340,000); AID 504582, 2011; in the data active = growth rescue above about 28%, passing the limit was not always enough; inconclusive = no clear call, values can overlap the other calls;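 also: yeast W303a lacking pdr1 and pdr3 grown in galactose medium; growth measured after three days at 30 °C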
* marks the source's active call; other numbers are inactive results.

Results for C#CCOCCOCCOCCNc1nc(N2CCN(C(=O)Cn3cc(CCCN=C(N)N)nn3)CC2)nc(N2CCN(C(=O)[C@H]([C@@H](C)CC)n3cc(CCCCN)nn3)CC2)n1 ?
SSB-PriA inh: -8.1; PfHsp40 rescue: 2.1

What do the screens show for `CCS(=O)(=O)c1ccc(CC(=O)Nc2nccs2)cc1`?
SSB-PriA inh: -1.0

Results for Cc1ccc(N=C2SC(C(=O)Nc3ccc(OC(F)(F)F)cc3)C(N)=C2C(=O)Nc2c(C)cc(C)cc2C)cc1 (stereo unspecified) ?
Sa ugtP lethal: 100.4*; Sa RN4220 lethal: 100.0*; Mtb hypoxia inh: 8.3; SSB-PriA inh: 17.4; DUSP3 inh: 28.2; PfHsp40 rescue: 1.9

Results for CC(=CC(=O)c1ccc(Br)cc1)NNC(=O)c1ccc(O)cc1 ?
SSB-PriA inh: -8.2

What do the screens show for `O=C(Cc1ccccc1Cl)NCc1cccc(Oc2ccccn2)c1`?
SSB-PriA inh: 0.0

What do the screens show for `COc1ccc(/C=C/C(=O)NCCn2c(C)cc3ccccc32)cc1OC`?
Sa ugtP lethal: 3.4; Sa RN4220 lethal: -9.5; Mtb hypoxia inh: 4.3; SSB-PriA inh: 6.6; DUSP3 inh: -7.3; PfHsp40 rescue: -1.2

What do the screens show for `CS(=O)(=O)c1ccc2nc(N3CCN(C(=O)c4cc(Cl)sc4Cl)CC3)sc2c1`?
SSB-PriA inh: -17.0

Results for O=C(CN1C(=O)NC2(CCCC2)C1=O)Nc1nc(-c2ccccn2)cs1 ?
SSB-PriA inh: 97.8*

Results for O=C1/C(=C/c2cccs2)SC(=S)N1NS(=O)(=O)c1ccccc1 ?
Sa ugtP lethal: 22.0; Sa RN4220 lethal: -19.2; Mtb hypoxia inh: 5.6; SSB-PriA inh: 3.6; DUSP3 inh: 13.6; PfHsp40 rescue: 221.6*

Results for COc1ccc(C)cc1-n1nnnc1SC(C)C(=O)NC1CCCC1 (stereo unspecified) ?
Sa ugtP lethal: 5.2; Sa RN4220 lethal: -0.4; Mtb hypoxia inh: 24.8*; SSB-PriA inh: 1.7; PfHsp40 rescue: 0.8

How did CN(N=Cc1ccccc1Cl)c1ncc(Cl)cc1C(F)(F)F do in these assays?
Sa ugtP lethal: 84.5*; Sa RN4220 lethal: -5.0; Mtb hypoxia inh: 5.5

What do the screens show for `CC1CN(C)C(C)CC1OC(=O)C(c1ccccc1)c1ccccc1` (stereo unspecified)?
Sa ugtP lethal: 85.8*; Sa RN4220 lethal: 1.3; Mtb hypoxia inh: 3.6; SSB-PriA inh: -5.1

What do the screens show for `CCOC(=O)NNc1ccccc1`?
Sa ugtP lethal: 5.1; Sa RN4220 lethal: 3.0; Mtb hypoxia inh: 14.2; SSB-PriA inh: -3.6; DUSP3 inh: -4.4; PfHsp40 rescue: 62.0*

What do the screens show for `Cc1cccc(C)c1Nc1nnc(SCC(=O)NC(=O)c2cccn2C)s1`?
Sa ugtP lethal: -4.1; Sa RN4220 lethal: 2.1; Mtb hypoxia inh: 5.4; SSB-PriA inh: 2.8; DUSP3 inh: 51.3*; PfHsp40 rescue: 0.0

What do the screens show for `COc1ccc(CNc2nc3nc(C)c(Cl)c(=O)n3[nH]2)cc1`?
Sa ugtP lethal: 9.6; Sa RN4220 lethal: 3.4; Mtb hypoxia inh: 23.3*; SSB-PriA inh: -7.7; DUSP3 inh: 9.6; PfHsp40 rescue: -1.3

Results for COc1ccc(C2=CC(=O)CC(c3ccc(F)cc3)C2)cc1F (stereo unspecified) ?
Sa ugtP lethal: -1.2; Sa RN4220 lethal: 2.4; Mtb hypoxia inh: 7.9

Results for Cc1nc(NC(=O)c2ccc(N3CCCCC3)nn2)sc1C(=O)N(C)C ?
SSB-PriA inh: 48.0*

Results for COc1ccccc1CNc1nc2nc(C)c(Cl)c(=O)n2[nH]1 ?
Sa ugtP lethal: 1.2; Sa RN4220 lethal: 0.0; Mtb hypoxia inh: 0.4; SSB-PriA inh: -9.7; DUSP3 inh: 1.8; PfHsp40 rescue: 0.1

Results for Cc1cc(C(=O)Nc2nnc(-c3cc(C)n(C)n3)o2)on1 ?
SSB-PriA inh: 1.0

How did CCc1ccccc1NC(=O)NC(C(=O)O)C(C)CC (stereo unspecified) do in these assays?
Sa ugtP lethal: 7.3; Sa RN4220 lethal: 2.4; Mtb hypoxia inh: 13.4

Results for CCC(C)NC(=O)Nc1ccccc1F (stereo unspecified) ?
Sa ugtP lethal: 0.4; Sa RN4220 lethal: 2.6; Mtb hypoxia inh: -3.1; SSB-PriA inh: -9.5; DUSP3 inh: 1.3; PfHsp40 rescue: 0.9

What do the screens show for `COc1ccc(Cl)cc1C(=O)Nc1ccc(Nc2cc(OC(C)C)nc(C)n2)cc1`?
SSB-PriA inh: -8.0

What do the screens show for `COc1ccc(Nc2oc(COc3ccc(Cl)cc3)nc2C#N)cc1`?
Sa ugtP lethal: -5.2; Sa RN4220 lethal: 1.1; Mtb hypoxia inh: 8.7; SSB-PriA inh: 41.4*; DUSP3 inh: 2.6; PfHsp40 rescue: inconclusive

What do the screens show for `CCOC(=O)C(=NNc1ccc(OC)cc1)N1CCCc2ccccc21`?
Sa ugtP lethal: 21.2; Sa RN4220 lethal: -1.8; Mtb hypoxia inh: 0.4; SSB-PriA inh: 16.4

What do the screens show for `O=C(Nc1ccccc1N(C(=O)c1ccco1)S(=O)(=O)c1cccs1)c1ccco1`?
Sa ugtP lethal: 1.9; Sa RN4220 lethal: 6.8; SSB-PriA inh: -10.6; DUSP3 inh: 15.8; PfHsp40 rescue: 40.5*

How did CCn1cc(NC(=O)Nc2ccc(OC(F)F)cc2)c2ccccc21 do in these assays?
SSB-PriA inh: 40.0*

Results for CC(C)CC(=O)NC(=S)Nc1ccc(S(N)(=O)=O)cc1 ?
SSB-PriA inh: 0.0

What do the screens show for `C=CCOc1cccc(C2C(C(=O)c3cc4ccccc4o3)=C(O)C(=O)N2c2cc(C)on2)c1` (stereo unspecified)?
Sa ugtP lethal: 100.4*; Sa RN4220 lethal: 99.8*; Mtb hypoxia inh: -7.7; SSB-PriA inh: -16.8; DUSP3 inh: 1.6; PfHsp40 rescue: -0.3

How did COc1cc(C=NNC(=O)c2cc(C3CC3)[nH]n2)cc(OC)c1OC do in these assays?
Sa ugtP lethal: 6.4; Sa RN4220 lethal: -5.3; Mtb hypoxia inh: 20.8; SSB-PriA inh: 6.7

How did Cc1ccc(NC(=O)Cn2nc(NC(C)C)c(-c3nc(-c4ccc(Cl)cc4)no3)c2N)c(C)c1 do in these assays?
SSB-PriA inh: -11.0

Results for COc1ccc(Nc2nc(-c3ccccc3)nc3ccccc23)cc1 ?
Sa ugtP lethal: 94.8*; Sa RN4220 lethal: 8.3; Mtb hypoxia inh: 6.4; SSB-PriA inh: -54.7; DUSP3 inh: 10.4; PfHsp40 rescue: 6.5

How did N#Cc1nc(COc2ccc(F)cc2)oc1N1CCCCCC1 do in these assays?
SSB-PriA inh: 110.9*
